Hits are enriched below; roughly 1.5% of the tested compounds scored in any of these assays.
PP1 counter – PP1-alpha (human) inhibition in PP5 counter-screen; purified PP1alpha, OMFP fluorescence; AID 2235; inhibition, % at 6.7 µM; 0.9% of 320,000 active;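 active means inhibition above the mean inhibition of all tested compounds plus 3 SD, computed separately for each screening campaign, cut at about 15% in these data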
Dyrk1A ADPGlo – inhibitors of rat Dyrk1A kinase; Q63470; ADP-Glo luminescence, NFATc1 peptide; inhibition, % at 12.5 µM; 0.43% of 310,000 active; AID 504441; in the data active means inhibition above about 50%;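 further: plate controls were vehicle with enzyme for no effect and no enzyme for full effect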
PP5 primary – inhibitors of human protein phosphatase 5 (PP5) | 0.18% of 320,000 active | purified PP5c, OMFP substrate fluorescence | P53041 | inhibition, % at 6.7 µM;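 active means inhibition above the campaign's mean inhibition across all tested compounds plus 3 SD, cut at about 9.5% in these data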;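 further: 0% = DMSO only and 100% = 100 µM cantharidin control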
Target sequence (P53041 whole entry, looked up): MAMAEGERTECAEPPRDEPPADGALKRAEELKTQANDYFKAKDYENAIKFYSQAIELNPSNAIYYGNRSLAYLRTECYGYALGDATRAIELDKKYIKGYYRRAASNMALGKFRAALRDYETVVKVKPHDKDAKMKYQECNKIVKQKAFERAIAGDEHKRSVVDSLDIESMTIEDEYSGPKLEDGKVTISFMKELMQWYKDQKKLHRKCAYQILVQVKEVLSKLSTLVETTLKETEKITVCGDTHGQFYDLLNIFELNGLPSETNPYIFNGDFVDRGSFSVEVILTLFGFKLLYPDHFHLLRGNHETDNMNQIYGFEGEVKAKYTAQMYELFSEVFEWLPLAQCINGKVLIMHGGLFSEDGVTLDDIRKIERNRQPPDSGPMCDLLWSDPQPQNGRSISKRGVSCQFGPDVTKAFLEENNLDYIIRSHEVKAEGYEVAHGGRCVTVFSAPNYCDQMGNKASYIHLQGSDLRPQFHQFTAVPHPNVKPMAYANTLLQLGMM
STK33 kinase inh – inhibitors of human STK33 kinase; purified STK33, MBP phosphorylation, ADP-Glo luminescence; inhibition, % at 10 µM; 0.073% of 320,000 active;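 active means inhibition at or above 25%, using the most active replicate where run in duplicate; inactive means inhibition below 25%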
HIF activator – HIF pathway transcriptional activation; U2OS HRE-luciferase reporter, luminescence; normalized: DMSO 0%, desferrioxamine 100%; 0.32% of 300,000 active; activation, % at 7.5 µM (by protocol);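 active means mean activation of at least 10% of the iron chelator positive control signal, with at least half of replicates also reaching 10%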
Starred values were filed as active, the others as inactive.

What do the screens show for `CC(=O)OCCCNc1cc(Sc2ccc(C)cc2)c2nonc2c1[N+](=O)[O-]`?
PP1 counter: 6; Dyrk1A ADPGlo: -8; PP5 primary: 0; STK33 kinase inh: -1; HIF activator: 9.9*

Results for COCCCN1C(=O)C(O)=C(C(=O)c2ccc(C)o2)C1c1cccc(Br)c1 (stereo not drawn) ?
PP1 counter: 18*; Dyrk1A ADPGlo: -6; PP5 primary: 2; STK33 kinase inh: -4; HIF activator: 0

How did Cc1ccc(N=Nc2ccc(O)c(/C=N\NC(=O)c3ccc(N)cc3)c2)cc1C do in these assays?
PP1 counter: -2; Dyrk1A ADPGlo: 3; PP5 primary: -3; STK33 kinase inh: -1; HIF activator: 11*

How did CCOC(=O)c1cc(S(=O)(=O)NC2CCC(C)CC2)cn1C (stereo not drawn) do in these assays?
PP1 counter: -2; Dyrk1A ADPGlo: -4; PP5 primary: -1; STK33 kinase inh: 1; HIF activator: 0

How did COc1cc(/C=N/Nc2nc(Nc3ccccc3)nc(N3CCCCC3)n2)ccc1OCC(=O)O do in these assays?
PP1 counter: 10; Dyrk1A ADPGlo: -67; PP5 primary: -1; STK33 kinase inh: 2; HIF activator: 0

Results for Cc1cc(N2C(=O)C(O)=C(C(=O)c3ccc(C)o3)C2c2cccs2)no1 (stereo not drawn) ?
PP1 counter: 6; Dyrk1A ADPGlo: 1; PP5 primary: -1; STK33 kinase inh: 1; HIF activator: 0

Results for NS(=O)(=O)c1ccc(N=C2C(=O)Nc3ccccc32)cc1 ?
PP1 counter: 16*; Dyrk1A ADPGlo: 21; PP5 primary: 0; STK33 kinase inh: 3; HIF activator: 0

What do the screens show for `Cc1ccc2[nH]c3c(=O)n(CC(=O)NCCCN(C)Cc4ccccc4)ncc3c2c1`?
PP1 counter: 3; Dyrk1A ADPGlo: -1; PP5 primary: -1; STK33 kinase inh: -1; HIF activator: 66*

How did CN(C)/C=C/C(=O)c1ccc2noc(-c3ccccc3)c2c1 do in these assays?
PP1 counter: 5; Dyrk1A ADPGlo: 6; PP5 primary: 2; STK33 kinase inh: 45*; HIF activator: 0

What do the screens show for `O=C(N[C@@H]1CCC(=O)N(CC[C@H](Sc2ccc(Br)cc2)c2ccccc2)CC1)OCc1ccccc1`?
PP1 counter: 16*; Dyrk1A ADPGlo: 3; PP5 primary: 3; STK33 kinase inh: 1

Results for Cc1ccnc(NC(c2cccnc2)c2ccc3cccnc3c2O)c1 (stereo not drawn) ?
PP1 counter: 12; Dyrk1A ADPGlo: -3; PP5 primary: 4; STK33 kinase inh: -1; HIF activator: 11*

Results for CC(C)(C)NC(=O)Cn1nc(C(F)(F)F)c2c1CCCC2 ?
PP1 counter: -2; Dyrk1A ADPGlo: -5; PP5 primary: 2; STK33 kinase inh: -1; HIF activator: 0

Results for Cc1ccc(OCCCN2C(=O)C(=O)c3cccc(C)c32)cc1 ?
PP1 counter: 16*; Dyrk1A ADPGlo: 1; PP5 primary: 2; STK33 kinase inh: 1; HIF activator: 0

Results for CCn1c(COc2cccc(C)c2)nnc1SCC(=O)Nc1cccc(C(=O)OC)c1 ?
PP1 counter: 7; Dyrk1A ADPGlo: 1; PP5 primary: 5; STK33 kinase inh: -1; HIF activator: 0

How did COC/C=C/C1=CC2=CC(=O)C(C)(OC(=O)c3cnc4ccccc4n3)C(=O)C2=CN1c1ccc(CO)cc1 (stereo not drawn) do in these assays?
PP1 counter: 20*; PP5 primary: -2; STK33 kinase inh: 0; HIF activator: -1

How did OCCN1CCN(C2Cc3cc(Cl)ccc3Sc3ccc(Cl)cc32)CC1 (stereo not drawn) (tested in a mixture with another compound) do in these assays?
PP1 counter: 15*; Dyrk1A ADPGlo: -3; PP5 primary: 4; STK33 kinase inh: 0; HIF activator: 1

What do the screens show for `Cc1csc2nc(O)c(C(=O)NCc3ccc4c(c3)OCO4)c(=O)n12`?
PP1 counter: 17*; Dyrk1A ADPGlo: -5; PP5 primary: -2; HIF activator: 0

What do the screens show for `C=CCNC(=S)NNC(=O)c1ccc(=O)n(Cc2ccc(Cl)cc2Cl)c1`?
PP1 counter: 1; Dyrk1A ADPGlo: -3; PP5 primary: 1; STK33 kinase inh: 1; HIF activator: -1

How did COc1cccc(-n2c(SCC(=O)N3CCOCC3)nc3c([nH]c4ccccc43)c2=O)c1 do in these assays?
PP1 counter: -1; Dyrk1A ADPGlo: 6; PP5 primary: -1; STK33 kinase inh: 2; HIF activator: 457*

How did O=C(NC1CC1)c1scc2c1OCCO2 do in these assays?
PP1 counter: 2; Dyrk1A ADPGlo: 24; PP5 primary: 1; STK33 kinase inh: 2; HIF activator: -1

How did CCOC(=O)CSc1nc(-c2ccccn2)ncc1OC do in these assays?
PP1 counter: 6; Dyrk1A ADPGlo: 4; PP5 primary: -1; STK33 kinase inh: -1; HIF activator: 0

Results for N#C/C(=C(/O)c1ccco1)c1nc2ccccc2[nH]1 ?
PP1 counter: 1; Dyrk1A ADPGlo: -1; PP5 primary: 3; STK33 kinase inh: 29*; HIF activator: 9

How did COc1ccc(-c2c(C)n([O-])c3c([n+]2=O)CCCCC3)cc1OC do in these assays?
PP1 counter: 4; Dyrk1A ADPGlo: -2; PP5 primary: -2; STK33 kinase inh: 0; HIF activator: 0

What do the screens show for `Cc1ccc(S(=O)(=O)N2[C@@H](c3ccc(F)cc3)C(C(=O)O)=CC[C@H]2c2ccc(Cl)cc2)cc1`?
PP1 counter: 11; Dyrk1A ADPGlo: 6; PP5 primary: -2; STK33 kinase inh: -1

What do the screens show for `COc1ccc(/C=N/NC(=O)c2nn(-c3ccc(Cl)cc3)c(=O)c3c(N)scc23)cc1`?
PP1 counter: 17*; Dyrk1A ADPGlo: 10; PP5 primary: 2; STK33 kinase inh: -1; HIF activator: -1

Results for Cn1cc(C(=O)c2ccc(Cl)cc2Cl)cc1C(=O)N/N=C(\N)COc1ccc(Cl)cc1 ?
PP1 counter: 16*; Dyrk1A ADPGlo: -1; PP5 primary: 3; STK33 kinase inh: 1; HIF activator: 0

What do the screens show for `CCOc1cc2c(C#N)c(N3CCCC3)nc(N)c2c(N)n1`?
PP1 counter: 1; Dyrk1A ADPGlo: -1; PP5 primary: 1; STK33 kinase inh: 0; HIF activator: -1

How did CCSc1nnc(NC(=O)C2CC=CCC2C(=O)O)s1 (stereo not drawn) do in these assays?
PP1 counter: 16*; Dyrk1A ADPGlo: -3; PP5 primary: -2; STK33 kinase inh: 0; HIF activator: 0

Results for O=C1c2ccccc2C(=O)N1CCOc1ccccc1Cl ?
PP1 counter: 2; Dyrk1A ADPGlo: 3; PP5 primary: 2; STK33 kinase inh: 0; HIF activator: 5

Results for CCOC(=O)c1sc(NC(=O)CSC(=S)N2CCN(C)CC2)nc1C ?
PP1 counter: 2; Dyrk1A ADPGlo: 28; PP5 primary: 0; STK33 kinase inh: 2; HIF activator: 0

Results for O=C(Cn1cc(COc2cc(F)cc(F)c2)nn1)c1ccc(O)cc1 ?
Dyrk1A ADPGlo: 5

Results for S=c1[nH]nc(-c2ccccn2)n1/N=C/c1ccc(-c2ccccc2Cl)o1 ?
PP1 counter: 15*; Dyrk1A ADPGlo: 1; PP5 primary: -2; STK33 kinase inh: -3; HIF activator: 0
